From PubChem BioAssay AID1159580 (chemical genetic matrix, 2015)
Values joined by “and” are separate entries in the source; they are usually repeats but may differ in a detail not shown here. Equal values may be shown once. About 2,000 (36%) of roughly 5,500 compounds were called active. Another 18% or so got no clear call; they are omitted. Cut-off read from the data, not from the text of the source: active = normalized growth mostly below about 0.91 (no sharp cut-off); inconclusive = no clear call, values can overlap the other calls; inactive = mostly above about 0.92. The list shows a part of the results.

Test: chemical genetic growth profiling, strain panel (AID 1159580);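 note: tested at 20 µM; growth read once vehicle control cultures reached saturation at 30 °C; 1 = growth at the plate median or of vehicle wells; lower values mean less growth of the strain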
Details: S. cerevisiae deletion strains, growth OD

Measured: normalized growth

CCC(=O)O[C@H]1[C@H](O[C@@H]2[C@@H](C)[C@H](O[C@H]3C[C@@](C)(OC)[C@@H](O)[C@H](C)O3)[C@@H](C)C(=O)O[C@H](CC)[C@@](C)(O)[C@H](O)[C@@H](C)C(=O)[C@H](C)C[C@@]2(C)O)O[C@H](C)C[C@@H]1N(C)C
inactive: locus YAL013W, strain DEP1, stronger effect = lower value 0.996 | locus YAL021C, strain ccr4, stronger effect = lower value 0.958 | locus YAL026C, strain drs2, stronger effect = lower value 0.942 | locus YAL030W, strain snc1, stronger effect = lower value 0.984 | locus YBL061C, strain skt5, stronger effect = lower value 0.973 | locus YBR171W, strain sec66, stronger effect = lower value 1.01 | locus YBR229C, strain ROT2, stronger effect = lower value 1.02 | locus YCL029C, strain bik1, stronger effect = lower value 0.988 | locus YCL061C, strain MRC1, stronger effect = lower value 0.949 | locus YCR088W, strain abp1, stronger effect = lower value 1.02 | locus YDL005C, strain med2, stronger effect = lower value 0.984 | locus YDL035C, strain GPR1, stronger effect = lower value 0.915 | locus YDL040C, strain nat1, stronger effect = lower value 1.01 | locus YDL074C, strain BRE1, stronger effect = lower value 0.809 | locus YDL101C, strain DUN1, stronger effect = lower value 0.959 | locus YDL134C, strain PPH21, stronger effect = lower value 0.91 | locus YDL185W, strain tfp1, stronger effect = lower value 1.01 | locus YDL192W, strain arf1, stronger effect = lower value 1 | locus YDR001C, strain nth1, stronger effect = lower value 1.02 | locus YDR069C, strain doa4, stronger effect = lower value 1.04 | locus YDR101C, strain arx1, stronger effect = lower value 1 | locus YDR162C, strain NBP2, stronger effect = lower value 0.944 | locus YDR297W, strain sur2, stronger effect = lower value 0.942 | locus YDR318W, strain mcm21, stronger effect = lower value 0.99 | locus YDR334W, strain swr1, stronger effect = lower value 0.957 | locus YDR388W, stronger effect = lower value 0.972 | locus YDR502C, strain sam2, stronger effect = lower value 1.01 | locus YEL037C, strain rad23, stronger effect = lower value 0.971 | locus YEL061C, strain CIN8, stronger effect = lower value 0.97 | locus YER015W, strain faa2, stronger effect = lower value 0.975 | locus YER016W, strain bim1, stronger effect = lower value 0.965 | locus YER110C, stronger effect = lower value 0.967 | locus YER155C, strain BEM2, stronger effect = lower value 1.03 | locus YER167W, strain BCK2, stronger effect = lower value 0.971 | locus YFR010W, strain ubp6, stronger effect = lower value 0.911 | locus YGL078C, strain dbp3, stronger effect = lower value 0.995 | locus YGL086W, strain mad1, stronger effect = lower value 0.994 | locus YGL167C, strain pmr1, stronger effect = lower value 1 | locus YGL173C, strain kem1, stronger effect = lower value 0.938 | locus YGL227W, strain vid30, stronger effect = lower value 1.01 | locus YGL248W, strain PDE1, stronger effect = lower value 0.918 | locus YGR135W, strain pre9, stronger effect = lower value 0.92 | locus YHR027C, strain rpn1, stronger effect = lower value 1 | locus YHR030C, strain SLT2, stronger effect = lower value 1.02 and 0.875 | locus YHR079C, strain IRE1 (second series), stronger effect = lower value 1.01 | locus YHR079C, strain IRE1, stronger effect = lower value 0.874 | locus YHR094C, strain hxt1, stronger effect = lower value 1.01 | locus YHR129C, strain ARP1, stronger effect = lower value 0.99 | locus YHR200W, strain rpn10, stronger effect = lower value 1.01 | locus YIL073C, strain SPO22, stronger effect = lower value 1.05 | locus YIL125W, strain kgd1, stronger effect = lower value 1.02 | locus YIR030C, strain dcg1, stronger effect = lower value 1.02 | locus YJL092W, strain hpr5, stronger effect = lower value 1.01 | locus YJL095W, strain BCK1 (second series), stronger effect = lower value 0.993 | locus YJL115W, strain asf1, stronger effect = lower value 1.03 | locus YJL134W, strain LCB3, stronger effect = lower value 1.02 | locus YJL154C, strain vps35, stronger effect = lower value 1.01 | locus YJL168C, strain set2, stronger effect = lower value 1.01 | locus YJL187C, strain SWE1 (second series), stronger effect = lower value 0.967
active: locus YBR009C, strain hhf1, stronger effect = lower value 0.797 | locus YBR021W, strain FUR4, stronger effect = lower value 0.232 | locus YBR023C, strain chs3, stronger effect = lower value 0.894 | locus YBR231C, strain swc5, stronger effect = lower value 0.836 | locus YBR279W, strain paf1, stronger effect = lower value 0.911 | locus YCL011C, strain gbp2, stronger effect = lower value 0.823 | locus YCL016C, strain dcc1, stronger effect = lower value 0.912 | locus YCL069W, strain vba3, stronger effect = lower value 0.899 | locus YDR137W, strain rgp1, stronger effect = lower value 1.18 [resistant] | locus YDR159W, strain sac3, stronger effect = lower value 0.826 | locus YDR195W, strain ref2 1.22 [resistant] | locus YDR335W, strain msn5, stronger effect = lower value 0.877 | locus YDR392W, strain spt3, stronger effect = lower value 0.292 | locus YEL003W, strain gim4, stronger effect = lower value 0.862 | locus YEL061C, strain CIN8 (second series), stronger effect = lower value 0.875 | locus YER111C, strain swi4, stronger effect = lower value 0.867 | locus YER155C, strain BEM2 (second series), stronger effect = lower value 0.32 | locus YGL240W, strain doc1, stronger effect = lower value 0.731 | locus YGL253W, strain hxk2, stronger effect = lower value 0.671 | locus YGR078C, strain PAC10, stronger effect = lower value 0.797 | locus YGR252W, strain gcn5, stronger effect = lower value 0.695 | locus YHR013C, strain ard1, stronger effect = lower value 0.722 | locus YHR142W, strain chs7, stronger effect = lower value 0.7 | locus YIL066C, strain RNR3, stronger effect = lower value 0.8 | locus YJL129C, strain trk1, stronger effect = lower value 0.7 | locus YJL164C, strain tpk1, stronger effect = lower value 0.832 | locus YJL166W, strain qcr8, stronger effect = lower value 0.813 | locus YJR043C, strain POL32, stronger effect = lower value 0.832
0.975 (inactive) and 0.864 (active): locus YJL095W, strain BCK1, stronger effect = lower value
